Consider five molecules from PubChem BioAssay.

Assay [1] has as its system PRMT1 (protein arginine N-methyltransferase 1). Description: PRMT1 binders on small-molecule microarrays, primary screen, biochemical, small-molecule microarray, 635 nm fluorescence (AID 1088).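 Further: binding of Prmt1 protein to compounds spotted on small-molecule microarray slides.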 The settings on record: small-molecule microarray binding, higher = more signal.
Assay [2] in a line: yeast growth modulation, basal conditions, primary screen, YJM789 clinical isolate, OD600, 24 h (AID 1089).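 Further: growth of clinical yeast isolate S. cerevisiae YJM 789 seeded 1000 cells per well; test concentration not given here.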 The conditions noted are these: S. cerevisiae YJM789 growth, higher = more signal, called active from +8 up or from −8 down.
A short description of assay [3]: fission yeast growth modulation, primary screen, strain 972, OD600, 24 h, no modulator (AID 1090).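 Further: basal condition with compound alone and no growth modifier present; test concentration not given here.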 The conditions noted are these: S. pombe 972 growth, higher = more signal, called active from +8 up or from −8 down.
A short description of assay [4]: S. cerevisiae growth modulation with rapamycin, primary screen, strain BY4716, OD600, 96 h (AID 1091). Further: test concentration not given here. The settings on record: higher = more signal, called active from +8 up or from −8 down.
For assay [5], the target named is Torsin-1A-interacting protein 2 (Homo sapiens) (UniProt Q8NFQ8). Description: LULL1 binders on small-molecule microarray, primary screen, cell lysate, human LULL1 lysate, 635/667 nm fluorescence (AID 1092).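 Further: probe is lysate of COS7 cells overexpressing human LULL1; score merges per-feature 667 nm fluorescence with signal-to-noise.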 The conditions noted are these: hLULL1 lysate binding, 635 nm fluorescence, higher = more signal.
Torsin-1A-interacting protein 2 (Homo sapiens), sequence (Q8NFQ8 whole entry, looked up): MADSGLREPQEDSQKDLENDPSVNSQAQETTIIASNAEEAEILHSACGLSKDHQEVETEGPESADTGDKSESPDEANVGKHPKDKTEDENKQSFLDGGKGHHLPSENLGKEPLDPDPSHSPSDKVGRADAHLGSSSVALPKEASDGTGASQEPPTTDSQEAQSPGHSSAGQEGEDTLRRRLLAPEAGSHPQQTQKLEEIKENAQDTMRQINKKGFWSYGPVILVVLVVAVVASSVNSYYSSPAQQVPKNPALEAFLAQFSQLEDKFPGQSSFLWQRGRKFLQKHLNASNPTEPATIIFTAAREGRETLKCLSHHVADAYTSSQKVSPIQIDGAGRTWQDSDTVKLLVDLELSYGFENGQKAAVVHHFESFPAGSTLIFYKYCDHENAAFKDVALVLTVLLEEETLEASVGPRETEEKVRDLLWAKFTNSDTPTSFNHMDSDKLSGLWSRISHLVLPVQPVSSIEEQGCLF
Assay [6] is described as follows: E. coli growth modulation, two-sided OD650, primary screen, E. coli filamentation project, strain DRC41, 24 h (AID 1093).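 Further: MC1000 strain lacking acrAB efflux and sulA so SOS filamentation is blocked; test concentration not given here.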 The conditions noted are these: OD650, 24 h, higher = more signal, called active from +8 up or from −8 down.
Assay [7] is described as follows: small-molecule microarray binders of probe aLefty2, primary screen, biochemical, biotinylated probe, 635/667 nm fluorescence (AID 1094).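 Further: score merges spot fluorescence near 667 nm with spot signal-to-noise ratio.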 The conditions noted are these: higher = more signal.
Assay [8] concerns Noggin (protein binding on small-molecule microarray). The assay can be described thus: Noggin binders on small-molecule microarray, primary screen, biochemical, 635/667 nm fluorescence (AID 1095).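 Further: score merges 667 nm feature fluorescence with signal to noise over triplicate slides.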 The conditions noted are these: 635 nm fluorescence, higher = more signal.
For assay [9], the target named is Neurogenic locus notch homolog protein 3 (Homo sapiens) (UniProt Q9UM47). The assay can be described thus: NOTCH3 binders on small-molecule microarray, primary screen, biochemical, 635/667 nm fluorescence (AID 1096). The conditions noted are these: NOTCH3 binding, 635 nm fluorescence, higher = more signal.
Neurogenic locus notch homolog protein 3 (Homo sapiens), sequence (Q9UM47 whole entry, looked up): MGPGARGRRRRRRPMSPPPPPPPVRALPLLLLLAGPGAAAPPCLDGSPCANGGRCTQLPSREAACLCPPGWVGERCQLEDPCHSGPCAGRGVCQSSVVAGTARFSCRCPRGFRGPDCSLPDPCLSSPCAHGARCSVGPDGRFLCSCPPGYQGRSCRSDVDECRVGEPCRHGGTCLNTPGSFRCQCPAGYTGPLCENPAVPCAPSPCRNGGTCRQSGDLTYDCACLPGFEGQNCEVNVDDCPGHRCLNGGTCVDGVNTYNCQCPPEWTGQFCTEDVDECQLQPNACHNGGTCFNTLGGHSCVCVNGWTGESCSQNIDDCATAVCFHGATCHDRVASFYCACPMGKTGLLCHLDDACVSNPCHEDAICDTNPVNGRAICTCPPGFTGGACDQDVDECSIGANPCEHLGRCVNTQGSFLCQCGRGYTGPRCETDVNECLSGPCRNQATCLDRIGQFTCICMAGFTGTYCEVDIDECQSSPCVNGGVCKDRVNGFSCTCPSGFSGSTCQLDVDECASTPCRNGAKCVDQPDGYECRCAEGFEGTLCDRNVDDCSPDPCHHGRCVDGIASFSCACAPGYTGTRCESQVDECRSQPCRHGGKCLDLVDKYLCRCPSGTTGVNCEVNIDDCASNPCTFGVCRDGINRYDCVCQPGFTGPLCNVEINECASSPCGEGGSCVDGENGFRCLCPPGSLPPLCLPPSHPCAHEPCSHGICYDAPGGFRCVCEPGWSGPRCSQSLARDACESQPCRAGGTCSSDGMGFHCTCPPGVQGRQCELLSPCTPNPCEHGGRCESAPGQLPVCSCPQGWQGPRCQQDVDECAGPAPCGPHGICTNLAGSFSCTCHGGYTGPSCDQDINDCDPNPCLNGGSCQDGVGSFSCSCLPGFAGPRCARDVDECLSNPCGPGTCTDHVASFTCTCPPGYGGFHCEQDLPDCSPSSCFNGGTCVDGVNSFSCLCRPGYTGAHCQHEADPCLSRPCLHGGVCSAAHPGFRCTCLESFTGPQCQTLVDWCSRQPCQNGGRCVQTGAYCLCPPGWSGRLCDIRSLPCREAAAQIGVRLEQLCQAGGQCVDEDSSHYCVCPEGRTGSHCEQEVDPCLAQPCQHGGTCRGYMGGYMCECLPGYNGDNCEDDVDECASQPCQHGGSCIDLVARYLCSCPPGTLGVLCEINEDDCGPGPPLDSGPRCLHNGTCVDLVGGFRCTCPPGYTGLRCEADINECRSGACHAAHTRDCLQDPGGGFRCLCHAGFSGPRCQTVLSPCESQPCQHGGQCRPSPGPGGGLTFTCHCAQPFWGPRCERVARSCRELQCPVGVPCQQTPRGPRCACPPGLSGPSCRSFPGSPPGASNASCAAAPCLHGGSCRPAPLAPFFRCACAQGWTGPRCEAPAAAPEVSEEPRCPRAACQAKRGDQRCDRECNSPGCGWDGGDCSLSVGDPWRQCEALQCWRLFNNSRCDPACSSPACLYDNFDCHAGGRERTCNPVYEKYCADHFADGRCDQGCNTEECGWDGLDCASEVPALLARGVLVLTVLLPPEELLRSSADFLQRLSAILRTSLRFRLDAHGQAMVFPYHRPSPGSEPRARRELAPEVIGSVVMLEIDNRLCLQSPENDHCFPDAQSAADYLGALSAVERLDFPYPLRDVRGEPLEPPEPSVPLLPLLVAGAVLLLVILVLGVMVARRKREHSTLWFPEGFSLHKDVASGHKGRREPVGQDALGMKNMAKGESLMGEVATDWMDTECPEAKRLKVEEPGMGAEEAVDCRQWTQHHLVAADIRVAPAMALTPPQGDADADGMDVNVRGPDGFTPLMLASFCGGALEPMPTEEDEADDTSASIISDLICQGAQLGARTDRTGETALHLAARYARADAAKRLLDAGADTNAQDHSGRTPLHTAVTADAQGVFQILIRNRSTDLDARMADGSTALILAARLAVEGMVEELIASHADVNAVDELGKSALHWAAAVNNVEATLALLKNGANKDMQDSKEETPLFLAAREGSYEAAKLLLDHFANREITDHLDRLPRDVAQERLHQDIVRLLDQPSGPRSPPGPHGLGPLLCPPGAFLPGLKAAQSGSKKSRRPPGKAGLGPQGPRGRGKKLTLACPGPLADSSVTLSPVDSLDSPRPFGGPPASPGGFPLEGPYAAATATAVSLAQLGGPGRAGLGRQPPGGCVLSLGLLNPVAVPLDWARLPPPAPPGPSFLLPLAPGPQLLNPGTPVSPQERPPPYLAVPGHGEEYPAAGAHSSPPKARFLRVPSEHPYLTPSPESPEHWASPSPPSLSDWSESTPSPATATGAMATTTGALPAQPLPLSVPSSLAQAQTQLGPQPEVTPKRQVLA
A short description of assay [10]: small-molecule microarray binders of probe aEGFR, primary screen, biochemical, biotinylated probe, 635/667 nm fluorescence (AID 1097).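 Further: probe is a biotinylated anti-EGFR antibody binding compounds printed on slides; score combines fluorescence near 667 nm and signal to noise of each spot.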 The settings on record: higher = more signal.
For assay [11], the system named is Plasmodium falciparum Sir2 (PF13_0152, Sir2A). Description: pfSir2 binders on small-molecule microarrays, primary screen, biochemical, small-molecule microarray, 635 nm fluorescence (AID 1098).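 Further: score merges spot fluorescence intensity with its signal-to-noise ratio.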 The settings on record: small-molecule microarray binding, fluorescence 635 nm; higher = more signal.
A short description of assay [12]: small-molecule microarray binders of probe aDKK1, primary screen, biochemical, biotinylated probe, 635/667 nm fluorescence (AID 1099).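 Further: score merges 667nm spot fluorescence with signal to noise across triplicate slides; reference of the scale not given here.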 The settings on record: higher = more signal.
Assay [13] is described as follows: small-molecule microarray binders of probe aCHRDL2, primary screen, biochemical, biotinylated probe, 635/667 nm fluorescence (AID 1100). The conditions noted are these: higher = more signal.
Assay [14] in a line: splicing luciferase reporter signal modulators, primary screen, spliceosome inhibition project, cell-based, HEK293, splice +/- reporter (AID 1101).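 Further: HEK293 cells carrying a splicing-competent luciferase reporter gene; test concentration not given here.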 The settings on record: luminescence, 24 h, higher = more signal, called active from +8 up or from −8 down.
The target in assay [15] is Fibroblast growth factor 10 (Homo sapiens) (UniProt O15520). Description: FGF10 binders on small-molecule microarrays, primary screen, biochemical, small-molecule microarray, 635 nm fluorescence (AID 1102). The settings on record: FGF10 binding, fluorescence 635 nm, higher = more signal.
Fibroblast growth factor 10 (Homo sapiens), sequence (O15520 whole entry, looked up): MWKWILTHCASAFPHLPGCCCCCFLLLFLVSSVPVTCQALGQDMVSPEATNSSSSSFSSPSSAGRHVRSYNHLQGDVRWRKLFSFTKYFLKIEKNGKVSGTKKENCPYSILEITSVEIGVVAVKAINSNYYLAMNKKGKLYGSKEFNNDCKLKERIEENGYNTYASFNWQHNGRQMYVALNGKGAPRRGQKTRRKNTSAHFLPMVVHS
Assay [16] has as its system glycogen synthase kinase-3 (GSK3A per assay name; protocol says GSK3B). Description: GSK3 binders on small-molecule microarrays, primary screen, biochemical, small-molecule microarray, 635 nm fluorescence, GSK3A (AID 1103). Further: the record names both GSK3A and GSK3B. The conditions noted are these: small-molecule microarray binding, fluorescence 635 nm; higher = more signal.
Assay [17] deals with Epidermal growth factor receptor (Homo sapiens) (UniProt P00533). The assay can be described thus: EGFR binders on small-molecule microarrays, primary screen, biochemical, small-molecule microarray, 635 nm fluorescence (AID 1104).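 Further: score merges 667 nm emission intensity with spot signal to noise over triplicate slides.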 The settings on record: EGFR binding, higher = more signal.
Epidermal growth factor receptor (Homo sapiens), sequence (P00533 whole entry, looked up): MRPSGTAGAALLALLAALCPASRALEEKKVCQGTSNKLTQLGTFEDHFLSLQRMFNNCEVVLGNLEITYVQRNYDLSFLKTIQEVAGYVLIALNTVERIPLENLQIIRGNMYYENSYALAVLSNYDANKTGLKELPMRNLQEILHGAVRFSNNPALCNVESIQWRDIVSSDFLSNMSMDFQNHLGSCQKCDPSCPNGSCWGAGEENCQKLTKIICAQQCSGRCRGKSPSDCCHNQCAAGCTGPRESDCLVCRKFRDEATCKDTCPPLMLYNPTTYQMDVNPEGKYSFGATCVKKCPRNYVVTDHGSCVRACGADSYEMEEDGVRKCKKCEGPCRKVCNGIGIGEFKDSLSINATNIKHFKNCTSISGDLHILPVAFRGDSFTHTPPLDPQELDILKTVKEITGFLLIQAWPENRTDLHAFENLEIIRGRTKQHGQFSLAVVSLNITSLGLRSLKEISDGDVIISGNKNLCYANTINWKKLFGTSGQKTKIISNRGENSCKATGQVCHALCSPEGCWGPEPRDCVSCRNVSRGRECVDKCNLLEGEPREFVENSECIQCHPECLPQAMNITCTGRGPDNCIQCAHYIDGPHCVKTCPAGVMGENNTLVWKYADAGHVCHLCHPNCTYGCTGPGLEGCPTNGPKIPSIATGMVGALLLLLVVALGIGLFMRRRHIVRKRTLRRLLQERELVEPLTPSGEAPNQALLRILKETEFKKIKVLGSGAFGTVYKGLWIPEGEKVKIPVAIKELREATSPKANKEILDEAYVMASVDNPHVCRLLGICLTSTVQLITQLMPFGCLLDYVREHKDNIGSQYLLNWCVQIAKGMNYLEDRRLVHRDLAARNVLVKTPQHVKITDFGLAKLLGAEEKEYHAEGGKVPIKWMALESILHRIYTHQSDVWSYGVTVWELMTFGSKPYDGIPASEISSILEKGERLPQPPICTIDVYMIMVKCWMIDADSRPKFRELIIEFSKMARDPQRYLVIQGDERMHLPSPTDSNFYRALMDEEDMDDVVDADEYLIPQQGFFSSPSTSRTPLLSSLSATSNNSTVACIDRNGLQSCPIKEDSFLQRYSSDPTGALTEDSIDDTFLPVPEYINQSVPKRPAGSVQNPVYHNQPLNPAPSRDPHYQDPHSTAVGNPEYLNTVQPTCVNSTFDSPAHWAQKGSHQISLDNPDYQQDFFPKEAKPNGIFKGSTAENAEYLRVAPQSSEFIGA
Assay [18] concerns the target Follistatin-related protein 3 (Homo sapiens) (UniProt O95633). Description: FSTL3 binders on small-molecule microarrays, primary screen, biochemical, small-molecule microarray, 635 nm fluorescence (AID 1105).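 Further: score merges emission near 667 nm and signal to noise per printed spot across three slides.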 The settings on record: FSTL3 binding, higher = more signal.
The target in assay [19] is Dickkopf-related protein 1 (Homo sapiens) (UniProt O94907). The assay can be described thus: DKK1 binders on small-molecule microarrays, primary screen, biochemical, small-molecule microarray, 635 nm fluorescence scan (AID 1106).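 Further: score merges emission near 667 nm with signal to noise over three replicate slides.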 The settings on record: DKK1 binding, higher = more signal.
Dickkopf-related protein 1 (Homo sapiens), sequence (O94907 whole entry, looked up): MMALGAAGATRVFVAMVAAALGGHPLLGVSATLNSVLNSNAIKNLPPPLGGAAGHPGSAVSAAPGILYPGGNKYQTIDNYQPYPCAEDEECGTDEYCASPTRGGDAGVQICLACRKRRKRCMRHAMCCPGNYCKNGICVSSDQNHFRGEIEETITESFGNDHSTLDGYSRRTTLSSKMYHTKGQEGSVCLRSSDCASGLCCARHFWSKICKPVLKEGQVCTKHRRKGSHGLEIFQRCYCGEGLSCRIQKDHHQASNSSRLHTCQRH
Assay [20] relates to Inhibin beta A chain (activin A). The assay can be described thus: INHBA (activin A) binders on microarrays, primary screen, biochemical, small-molecule microarray, 635 nm fluorescence scan (AID 1107).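 Further: mouse activin A protein probed at 4.33 µg/mL on printed slides; score merges bound-protein fluorescence near 667 nm with spot signal-to-noise.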 The settings on record: small-molecule microarray binding, higher = more signal.

Calls of active or inactive are those of the source.

Follistatin-related protein 3 (Homo sapiens), sequence (O95633 whole entry, looked up): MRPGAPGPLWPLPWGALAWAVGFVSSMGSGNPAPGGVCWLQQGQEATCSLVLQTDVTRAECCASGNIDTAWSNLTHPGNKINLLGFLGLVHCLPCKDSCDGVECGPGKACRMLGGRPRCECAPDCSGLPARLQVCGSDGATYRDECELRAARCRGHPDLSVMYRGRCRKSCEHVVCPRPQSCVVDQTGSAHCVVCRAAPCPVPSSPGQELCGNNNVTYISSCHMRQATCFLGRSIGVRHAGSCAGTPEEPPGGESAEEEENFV

Turning to `O=C1OCCC=C[C@H]2OC34C=CCN(Cn5nnc6ccccc65)C(=O)[C@H]3N(CCCCCCO)C(=O)[C@@H]4C12` (stereo not given in full), the composite z-score was -0.0465 in assay [1]; 0.529 in [5]; -0.0741 in [7]; -1.09 in assay [8]; -0.36 in assay [9]; -0.354 in assay [10]. For the same molecule, the composite z-score in assay [11] was 1.8; in assay [12] it was -0.0278; in assay [13], 0.337; in assay [15], -0.893; in assay [16], -0.357; in assay [17], -1.23. The values for the composite z-score in [18], in assay [19] and in assay [20] were -0.822, -1.03 and -0.157, respectively. Further, the z-score in assay [2] was 0.298 (inactive); in assay [3] it was 0.577 (inactive); in [4], 0.194 (inactive); in assay [6], -0.369 (inactive); in assay [14], 0.415 (inactive).

Regarding `CN1C(=O)C2C=CC(C(O)COCc3ccccc3)N(N(c3ccccc3)c3ccccc3)C2C1=O` (stereo not given), the composite z-score in assay [1] was 0.482; in assay [5], 2.11; in [7], 0.388; in assay [8], -0.419; in assay [9], 0.894; in assay [10] it was 0.726. Also, the composite z-score in assay [11] was 0.35; in assay [12] it was 0.553; in assay [13], 0.815; in assay [15], 0.126; in assay [16], -0.588; in [17], 0.238. In addition, the composite z-score was 0.127 in assay [18], -0.674 in assay [19] and -0.101 in assay [20]. For the same molecule, the z-score in assay [2] is 0.298 (inactive); in assay [3] it was -1.86 (inactive); in assay [4], 0.544 (inactive); in assay [6], -0.0181 (inactive); in [14], 0.915 (inactive).

As to `[N-]=[N+]=Nc1ccccc1[C@H]1OC(c2ccc(OCCCO)cc2)=N[C@@]1(Cc1ccccc1)C(=O)N1CCCCC1`, the composite z-score in [1] was 1.54; in [5], 3.29; in assay [7], 0.339; in [8], 0.94; in assay [9], 1.08; in [10], 0.286. The composite z-score in assay [11] amounted to 0.813; in [12], 1.04; in assay [13], 1.13; in assay [15], 1.45; in [16], 0.99; in assay [17], 0.422. The composite z-score is 1.11 in assay [18], 1.18 in assay [19] and 1.03 in assay [20]. Besides, the z-score was -2.09 (inactive) in assay [2]; 0.708 (inactive) in [3]; 2.21 (inactive) in assay [4]; 0.774 (inactive) in assay [6]; 1.35 (inactive) in assay [14].

Turning to `C=CCC(OC(C)=O)[C@@H]1[C@@H](N(Cc2cccc3ccccc23)C(=O)Cc2ccc(OC)cc2)c2cc(OCCCO)ccc2N1C(=O)c1ccc2ccccc2n1` (stereo not given in full), the composite z-score in [1] is 0.892; in [5], 1.2; in [7], -0.109; in [8], 0.201; in [9], 0.222; in assay [10] it was -0.144. For the same molecule, the composite z-score in [11] was -0.316; in [12] it was -0.0805; in assay [13], 0.144; in assay [15] it was 0.103; in assay [16], -0.135; in assay [17], 0.124. In addition, the composite z-score was 0.484 in [18], -0.0462 in assay [19] and 1.33 in assay [20]. Besides, the z-score is -0.482 (inactive) in assay [2]; 0.787 (inactive) in [3]; -1.24 (inactive) in assay [4]; -0.558 (inactive) in assay [6]; -0.326 (inactive) in assay [14].

Regarding `CN1C(=O)C2C=CC(C(O)c3ccccn3)N(N(c3ccccc3)c3ccccc3)C2C1=O` (stereo not given), the composite z-score in assay [1] is 0.412; in assay [5] it was 1.87; in assay [7], 0.235; in assay [8], -0.112; in [9], -0.343; in assay [10] it was 0.0353. Also, the composite z-score in [11] is 1.44; in [12], -0.16; in assay [13] it was 0.711; in assay [15], 0.62; in assay [16], 0.19; in assay [17] it was 0.22. In addition, the composite z-score in [18] was 0.273; in assay [19] it was -0.0644; in assay [20] it was 0.79. Further, the z-score in assay [2] was 1.13 (inactive); in [3] it was 0.863 (inactive); in assay [4] it was 0.491 (inactive); in assay [6], -0.828 (inactive); in assay [14], 0.527 (inactive).
